Results filed as inconclusive are left out. Entries that show only a call come without a potency. A number with no mark means an inactive call. Activity calls are given as the source filed them. Calls come from the whole dose curve.
Experiment: qHTS assay for small molecule agonists of the antioxidant response element (ARE) signaling pathway - cell viability counter screen (AID 743203); note: nearly all actives have a fitted effect of over 55% in size
Conditions: ARE-bla HepG2 viability, CellTiter-Glo luminescence, 16 h; series mostly up to 73.3 µM
Excerpt: National Center for Advancing Translational Sciences [NCATS]
NIH Chemical Genomics Center [NCGC]
U.S. Environmental Protection Agency [EPA]
National Institutes of Environmental Health Sciences [NIEHS]
National Toxicology Program [NTP]
U.S. Food and Drug Administration [FDA]
Oxidative stress has been implicated in the pathogenesis of a variety of diseases ranging from cancer to neurodegeneration. The antioxidant response element (ARE) signaling pathway plays an important role in the amelioration of oxidative stress. The CellSensor ARE-bla HepG2 cell line (Invitrogen) can be used for analyzing the Nrf2/antioxidant response signaling pathway. Nrf2 (NF-E2-related factor 2) and Nrf1 are transcription factors that bind to AREs and activate these genes. The CellSensor ARE-bla Hep G2 cell line contains a beta-lactamase reporter gene under control of the Antioxidant Response Element (ARE) stably integrated into HepG2 cells. The activation of the report gene under culture conditions can be detected by fluorescence intensity. This cell line has been used to screen the Tox21 10K compound library to identify agonists that induce oxidative stress. The cytotoxicity of the Tox21 compound library against the ARE-bla cell line was tested in parallel by measuring the cell viability using CellTiter-Glo assay (Promega, Madison, WI) in the same wells.
Tox21 Assay Protocol Summary:
ARE-bla HepG2 cells were dispensed at 2,000 cells/5 ul/well in 1536-well white wall/solid bottom plates using a Multidrop Combi (ThermoFisher Scientific, Waltham, MA) dispenser. After the assay plates were incubated at 37C/5% CO2 for 5 hrs, 23 nL of compounds dissolved in DMSO, positive controls or DMSO only was transferred to the assay plate by a pintool work station (Kalypsys, San Diego, CA). The plates were incubated at 37C/5% CO2 for 16 hrs, followed by addition of 4 ul/well of CellTiter-Glo reagent into the assay plates using a Flying Reagent Dispenser (Aurora Discovery, San Diego, CA). After 30 min incubation at room temperature, the luminescence intensity in the assay plates was measured using a ViewLux (PerkinElmer, Shelton, CT) plate reader.

SMILES	Potency	viability change, negative = cytotoxic
CC(=O)OCC(CCn1cnc2cnc(N)nc21)COC(C)=O	inactive	–
C=COCC1CCC(CO)CC1 (stereo not given)	inactive	–
N=C(N)c1ccc(OCCCOc2ccc(C(=N)N)cc2)cc1	inactive	–
Cc1c(NC(C)C)c(=O)n(-c2ccccc2)n1C	inactive	–
NCCCNCCSP(=O)(O)O	–	1.31% [at 8.36 µM]
CC(C[N+](C)(C)C)OC(N)=O (stereo not given)	inactive	–
C/C=C(\C)C#N	inactive	–
NC(=O)c1ccc([N+](=O)[O-])cc1	inactive	–
Nc1ccc(S(=O)(=O)Nc2ccnn2-c2ccccc2)cc1	inactive	–
O=C1CC2CC1C1CCCC21 (stereo not given)	inactive	–
C=CCCCCCCCCC=O	inactive	–
O=Cc1cccc([N+](=O)[O-])c1	inactive	–
NCCc1cnc[nH]1	inactive	–
CCOC(=O)[C@H](CCc1ccccc1)N[C@@H](C)C(=O)N1[C@H](C(=O)O)C[C@@H]2CCC[C@@H]21	inactive	–
COC(=O)C1=C(C)NC(C)=C(C(=O)OC)C1c1ccccc1[N+](=O)[O-]	inactive	–
CC(C)(O)C(=O)c1ccccc1	inactive	–
C1CN(CCOCCN2CCOCC2)CCO1	inactive	–
C[N+](C)(C)CC(O)CC(=O)[O-] (stereo not given)	inactive	–
C=CCS(=O)(=O)O	inactive	–
CCCCCCCCS(=O)(=O)Cl	inactive	–

SMILES	Potency	viability change, negative = cytotoxic
CCOC(=O)C(=O)OCC	inactive	–
CC/C=C\CCOC(C)=O	inactive	–
CO[Si](CCCOCC1CO1)(OC)OC (stereo not given)	inactive	–
COc1ccc(CCN(C)CCCC(C#N)(c2cc(OC)c(OC)c(OC)c2)C(C)C)cc1OC (stereo not given)	inactive	–
C=C1CC[C@H]2C[C@@H]1C2(C)C	inactive	–
CCCCCCOC(=O)CCCCC(=O)OCCCCCC	inactive	–
CCCCC(CC)COC(=O)c1ccccc1O (stereo not given)	inactive	–
NC(=O)Nc1ccccc1	inactive	–
C[C@@H]1CCN(C(=O)[C@H](CCCN=C(N)N)NS(=O)(=O)c2cccc3c2NC[C@H](C)C3)[C@@H](C(=O)O)C1	inactive	–
CCC(=O)OC(C)c1ccccc1 (stereo not given)	inactive	–
CC(=O)CC(C)(C)C1CCCCC1	inactive	–
CCc1nccnc1CC	inactive	–
CCn1nc(C(=O)O)c(=O)c2cc3c(cc21)OCO3	inactive	–
O=C(O)CN(CCOCCOCCN(CC(=O)O)CC(=O)O)CC(=O)O	–	1.75% [at 0.756 µM]
CC(C)NCC(O)c1ccc(NS(C)(=O)=O)cc1 (stereo not given)	inactive	–
Nc1cc(=O)[nH]c(N)n1	inactive	–
CC(=O)N(CC(O)CO)c1c(I)c(C(=O)NCCO)c(I)c(C(=O)NCC(O)CO)c1I (stereo not given)	inactive	–
c1cnc(N2CCN(Cc3ccc4c(c3)OCO4)CC2)nc1	inactive	–
CC(=O)OCC(=O)[C@@]1(O)CCC2C3CCC4=CC(=O)CC[C@]4(C)C3[C@@H](O)C[C@@]21C (stereo not given in full)	inactive	–
Nc1ccccc1S(=O)(=O)O	inactive	–
